PDI inh = inhibitors of human protein disulfide isomerase. PDI insulin aggregation turbidity, A650, 90 min. inhibition, % at 10 µM. AID 588391. actives 0.052% (n = 350,000). P07237;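 active = mean inhibition across replicates of 30% or more, whatever share of single replicates reach that level; inconclusive = mean inhibition below 30% while every single replicate reaches 30%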
Rtt109 HAT inh = blocks Candida albicans Rtt109/Vps75 acetyltransferase activity. Q5AAJ8. purified Rtt109/Vps75, ThioGlo CoA-SH fluorescence, 4 h. inhibition, % at 34.9 µM. actives 0.16% (n = 330,000);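 active = inhibition of at least 50% in every replicate; inconclusive = best replicate reaches 50% inhibition but some replicates fall short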
DENV2 CPE = protects cells from dengue virus 2 cytopathic effect; DENV2-infected cells, cytopathic effect rescue, plate reader; actives 1.7% (n = 350,000); CPE inhibition, % at 9.99 µM; in the data active = CPE inhibition above about 20%, passing the limit was not always enough; inconclusive = no clear call, values can overlap the other calls; tested in BHK-21 cells;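 also: 0% = median of neutral control wells and 100% = median of positive control wells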
ERp5 inh = blocks human ERp5 reductase activity on insulin | Q15084 | ERp5 insulin aggregation, absorbance 650 nm, 90 min | inhibition, % at 9.99 µM | actives 0.05% (n = 350,000) | AID 651711;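 active = mean replicate inhibition above about 25%, with every replicate also reaching it, limit read from the data, passing the limit was not always enough; inconclusive = only one of those two criteria met; inactive = neither criterion met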
SIRT5 block = sirtuin-5 (human) deacylase inhibition; Q9NXA8; Purified SirT5, succinyl-peptide AMC, trypsin-coupled fluorescence; inhibition, % at 15 µM; AID 652115; actives 1.1% (n = 330,000); in the data active = inhibition above about 15%; inconclusive = no clear call, values can overlap the other calls
Target sequence (Q9NXA8 whole entry, looked up): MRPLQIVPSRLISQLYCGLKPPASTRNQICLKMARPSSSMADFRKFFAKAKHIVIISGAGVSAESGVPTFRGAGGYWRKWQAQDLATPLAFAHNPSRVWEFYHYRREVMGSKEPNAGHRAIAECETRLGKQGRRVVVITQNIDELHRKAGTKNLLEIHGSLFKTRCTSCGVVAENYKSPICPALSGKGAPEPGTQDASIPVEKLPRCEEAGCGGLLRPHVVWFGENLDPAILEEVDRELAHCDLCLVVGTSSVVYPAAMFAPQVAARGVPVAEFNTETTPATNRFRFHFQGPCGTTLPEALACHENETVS
Numbers without * were called inactive; u = inconclusive; x = no result given. This is a sample that favours compounds with a hit; in the whole collection about 2.3% have one here.

SMILES	PDI inh	Rtt109 HAT inh	DENV2 CPE	ERp5 inh	SIRT5 block
Nc1cccc2c(O)cccc12	7	10	32*	2	0
Cc1[nH]c2ccccc2c1/C=N/NC(=O)CNC(=O)COc1ccccc1	6	4	-2	-5	113*
O=C(Nc1ccccc1F)N1CCCCN2[C@H](CO)[C@H](c3ccc(C#Cc4ccccc4)cc3)[C@@H]2C1	x	x	4	1	4
CC(C)(C)NC(=O)CC1C(=O)NCCN1Cc1c(F)cccc1Cl (stereo not given)	-1	-5	-4	3	-2
COc1cccc(-c2ccc([C@@H]3[C@H](CO)N4CCCCN(C(=O)c5ccc(F)cc5)C[C@@H]34)cc2)c1	x	x	41*	-1	6
C[C@@H]1CN([C@H](C)CO)C(=O)c2cc(NC(=O)Cn3cnnn3)ccc2O[C@@H]1CN(C)C(=O)Nc1ccc(C(F)(F)F)cc1	x	x	59*	1	4
COc1ccc(NC(=O)N(C)C[C@@H]2Oc3ccc(NS(=O)(=O)c4ccc(Cl)cc4)cc3C(=O)N([C@H](C)CO)C[C@H]2C)cc1	x	x	2	-3	2
COc1cccc(-c2ccc3n(c2=O)C[C@@H]2[C@@H](CO)[C@H](C(=O)N(C)C)N(C(=O)C4CC4)[C@H]32)c1	x	x	-2	0	-25
Cc1noc(C)c1NC(=O)N[C@@H]1CC[C@@H](CCNC(=O)C2CCCC2)O[C@@H]1CO	x	x	-4	-3	11
O=C(NC1CCC1)[C@@H]1[C@@H](CO)[C@@H]2Cn3c(ccc(-c4ccc(F)cc4)c3=O)[C@H]1N2	x	x	-3	0	-35
CO[C@@H](CN(C)C(=O)c1ccccc1F)[C@@H](C)CN([C@@H](C)CO)S(=O)(=O)c1ccc(C)cc1	x	x	-8	-4	-3
CCC(=O)N1C[C@@H]2[C@H](c3ccccc31)[C@@H](CO)N2Cc1ccccc1F	x	x	5	2	0
COc1ccc2c3c(n(C)c2c1)[C@H](CO)N(C(=O)NC(C)C)CC31CCN(CC2CCCCC2)CC1	x	x	7	3	x
C[C@@H]1CCCCO[C@@H](CN(C)S(C)(=O)=O)[C@H](C)CN([C@H](C)CO)C(=O)c2cc(NS(C)(=O)=O)ccc2O1	x	x	6	x	x
COc1cc(C2NC(=O)C(C#N)=C(Nc3cccc(C)c3)S2)ccc1O (stereo not given)	-7	147*	-3	5	-7
COc1ccc2c3c([nH]c2c1)[C@H](CO)N(Cc1cc(F)ccc1F)CC31CN(C(=O)CN(C)C)C1	x	x	26*	0	-1
COCCN(C[C@@H]1[C@@H](c2ccccc2)[C@H](CO)N1C(C)=O)C(=O)c1ccncc1	x	x	24*	-1	0
O=C(C[C@H]1CC[C@@H]2[C@H](COC[C@H](O)CN2C(=O)Nc2ccc(Cl)c(Cl)c2)O1)NC1CCC1	x	x	2	1	-1
COc1ccc(S(=O)(=O)Nc2ccc3c(c2)C(=O)N([C@@H](C)CO)C[C@H](C)[C@H](CN(C)Cc2ccc(C(=O)Nc4ccccc4N)cc2)O3)cc1	x	x	23*	-3	x
CC(C)(C)c1n[nH]c2c1CCCC2	1	-5	-9	1	42*
COc1ccc(S(=O)(=O)Nc2ccc3c(c2)C(=O)N([C@H](C)CO)C[C@H](C)[C@@H](CN(C)Cc2ccc4c(c2)OCO4)OCCCC[C@@H](C)O3)cc1	x	x	23*	2	1
C[C@H](CO)N1C[C@H](C)[C@H](CN(C)C)Oc2cc(C#CC3CCCC3)ccc2S1(=O)=O	x	x	59*	0	7
O=C(C[C@@H]1C[C@H]2c3cc(NC(=O)c4ccc5c(c4)OCO5)ccc3O[C@H]2[C@@H](CO)O1)NCc1ccc(Oc2ccccc2)cc1	x	x	4	3	-2
CCOc1ccc(OCC)c(S(=O)(=O)n2ccnc2C)c1	0	5	-4	4	-2
CN(CC(=O)Nc1ccccc1Cl)C(=O)COC(=O)c1cccs1	12	12	57*	-3	3
SMILES	PDI inh	Rtt109 HAT inh	DENV2 CPE	ERp5 inh	SIRT5 block
OC[C@H]1[C@@H]2c3ccccc3NC[C@@H]2N1Cc1ccccc1Cl	x	x	33*	2	5
O=C(CCCN1C(=O)/C(=C/c2ccc3c(c2)OCO3)SC1=S)Nc1ccc(C(=O)O)cc1	-5	1	-5	-2	-2
O=C(Nc1ccc(F)cc1F)N1CCCC(c2nc(-c3ccc(F)cc3)no2)C1 (stereo not given)	-8	64*	-5	3	-1
O=C(N/N=C1\CCCc2ccccc21)c1ccccc1Cl	5	-13	-4	28*	-1
Cc1cc(C)n(CC(C)NC(=O)CCc2nnc(CCc3ccccc3)o2)n1 (stereo not given)	-5	5	1	-1	-5
c1coc(-c2nnc(-c3ccco3)nn2)c1	13	-2	8	8	18*
C/C(=N\NC(=O)CN1CCN(S(=O)(=O)c2ccc(C)cc2)CC1)c1ccc(O)cc1	4	2	x	1	15*
CCNC(=O)COC(=O)c1cc(=O)[nH]c2ccccc12	1	-18	x	x	x
Cc1ccccc1-c1ccc([C@@H]2[C@@H](CO)N3CCCCN(S(C)(=O)=O)C[C@@H]23)cc1	x	x	20	11	2
C[C@H](CO)N1C[C@H](C)[C@@H](CN(C)Cc2ccc(C(F)(F)F)cc2)Oc2ccc(NC(=O)C3CCCCC3)cc2CC1=O	x	x	42*	-7	3
Cc1noc(C)c1S(=O)(=O)Nc1ccc2c(c1)C(=O)N([C@H](C)CO)C[C@H](C)[C@H](CN(C)Cc1ccccc1)O2	x	x	21*	-4	7
Cc1noc(C)c1S(=O)(=O)Nc1ccc2c(c1)C(=O)N([C@@H](C)CO)C[C@@H](C)[C@@H](CN(C)Cc1ccc(C(=O)O)cc1)OCCCC[C@@H](C)O2	x	x	4	6	-4
C[C@@H]1CN([C@@H](C)CO)C(=O)c2cc(-c3ccc(F)cc3)cnc2O[C@H]1CN(C)CC1CCCC1	x	x	54*	7	-2
O=C(OCC(=O)c1c[nH]c2ccccc12)c1cccc([N+](=O)[O-])c1	5	7	80*	-1	-3
OC[C@H]1[C@H]2c3ccccc3NC[C@H]2N1CC1CCOCC1	x	x	21*	0	-3
C[C@H](CO)N1C[C@H](C)[C@@H](CN(C)C(=O)Cc2ccccc2)OCCCC[C@H](C)Oc2ccc(NS(=O)(=O)c3ccc(F)cc3)cc2C1=O	x	x	126*	x	x
CO[C@@H](CN(C)S(=O)(=O)c1ccc(Cl)cc1)[C@H](C)CN(C(=O)Nc1ccccc1F)[C@H](C)CO	x	x	1	-4	0
COC(c1ccccc1)c1nnc(CCC(=O)N(C)C(C2CC2)C2CC2)o1 (stereo not given)	0	0	1	-4	15*
